Test results as given in PubChem BioAssay AID1159580 (chemical genetic matrix, 2015).
Values joined by “and” are separate entries in the source; they are usually repeats but may differ in a detail not shown here. Identical values can stand only once. The whole screen tested about 5,500 compounds, of which about 2,000 (36%) were called active. Roughly 18% stayed inconclusive and do not appear here. Rule as the data show it: active = normalized growth mostly below about 0.91 (no sharp cut-off); inconclusive = no clear call, values can overlap the other calls; inactive = mostly above about 0.92. The list shows a part of the results.

Experiment: chemical genetic growth profiling, strain panel (AID 1159580);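 also: tested at 20 µM; growth read once vehicle control cultures reached saturation at 30 °C; 1 = growth at the plate median or of vehicle wells; lower values mean less growth of the strain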
Conditions: S. cerevisiae deletion strains, growth OD

Measured: normalized growth

NS(=O)(=O)c1cc2c(cc1Cl)NC=NS2(=O)=O
inactive: locus YAL013W, strain DEP1, active compounds read low 1 | locus YAL021C, strain ccr4, active compounds read low 0.984 | locus YAL026C, strain drs2, active compounds read low 1.01 | locus YAL030W, strain snc1, active compounds read low 1 | locus YAL040C, strain CLN3, active compounds read low 1 | locus YBL061C, strain skt5, active compounds read low 1 | locus YBR009C, strain hhf1, active compounds read low 0.983 | locus YBR021W, strain FUR4, active compounds read low 1 | locus YBR023C, strain chs3, active compounds read low 1 | locus YBR171W, strain sec66, active compounds read low 1 | locus YBR229C, strain ROT2, active compounds read low 1 | locus YBR231C, strain swc5, active compounds read low 0.973 | locus YBR279W, strain paf1, active compounds read low 0.997 | locus YCL011C, strain gbp2, active compounds read low 1 | locus YCL016C, strain dcc1, active compounds read low 0.999 | locus YCL029C, strain bik1, active compounds read low 0.997 | locus YCL061C, strain MRC1 (second series), active compounds read low 1 | locus YCL061C, strain MRC1, active compounds read low 1.01 | locus YCL069W, strain vba3, active compounds read low 1.01 | locus YCR088W, strain abp1, active compounds read low 0.995 | locus YDL005C, strain med2, active compounds read low 0.997 | locus YDL035C, strain GPR1, active compounds read low 1.02 | locus YDL040C, strain nat1, active compounds read low 1 | locus YDL074C, strain BRE1, active compounds read low 1.01 | locus YDL101C, strain DUN1, active compounds read low 1.01 | locus YDL134C, strain PPH21, active compounds read low 1 | locus YDL185W, strain tfp1, active compounds read low 0.974 | locus YDL192W, strain arf1, active compounds read low 1 | locus YDR001C, strain nth1, active compounds read low 1.03 | locus YDR069C, strain doa4, active compounds read low 1 | locus YDR101C, strain arx1, active compounds read low 0.996 | locus YDR137W, strain rgp1, active compounds read low 0.999 | locus YDR150W, strain NUM1, active compounds read low 1.01 | locus YDR159W, strain sac3, active compounds read low 1 | locus YDR162C, strain NBP2, active compounds read low 1.02 | locus YDR195W, strain ref2 0.93 | locus YDR297W, strain sur2, active compounds read low 1 | locus YDR318W, strain mcm21, active compounds read low 1 | locus YDR334W, strain swr1, active compounds read low 1 | locus YDR335W, strain msn5, active compounds read low 1.02 | locus YDR388W, active compounds read low 0.997 | locus YDR392W, strain spt3, active compounds read low 1 | locus YDR502C, strain sam2, active compounds read low 1.01 | locus YEL003W, strain gim4, active compounds read low 0.99 | locus YEL037C, strain rad23, active compounds read low 0.999 | locus YEL061C, strain CIN8 (second series), active compounds read low 1.02 | locus YEL061C, strain CIN8, active compounds read low 1 | locus YER002W, strain NOP16, active compounds read low 0.975 | locus YER015W, strain faa2, active compounds read low 1.01 | locus YER016W, strain bim1, active compounds read low 1.01 | locus YER110C, active compounds read low 0.986 | locus YER111C, strain swi4, active compounds read low 0.99 | locus YER155C, strain BEM2 (second series), active compounds read low 0.963 | locus YER155C, strain BEM2, active compounds read low 1 | locus YER167W, strain BCK2, active compounds read low 1.03 | locus YFR010W, strain ubp6, active compounds read low 1.02 | locus YGL078C, strain dbp3, active compounds read low 1 | locus YGL086W, strain mad1, active compounds read low 1 | locus YGL167C, strain pmr1, active compounds read low 0.993 | locus YGL173C, strain kem1, active compounds read low 0.989 | locus YGL227W, strain vid30, active compounds read low 0.988 | locus YGL240W, strain doc1, active compounds read low 0.988 | locus YGL248W, strain PDE1, active compounds read low 1.01 | locus YGL253W, strain hxk2, active compounds read low 1.03 | locus YGR078C, strain PAC10, active compounds read low 1.01 | locus YGR135W, strain pre9, active compounds read low 0.998 | locus YGR229C, strain SMI1, active compounds read low 1.02 | locus YGR252W, strain gcn5, active compounds read low 1.02 | locus YHR013C, strain ard1, active compounds read low 0.966 | locus YHR027C, strain rpn1, active compounds read low 1 | locus YHR030C, strain SLT2, active compounds read low 1.01 and 0.954 | locus YHR079C, strain IRE1 (second series), active compounds read low 1 | locus YHR079C, strain IRE1, active compounds read low 0.965 | locus YHR094C, strain hxt1, active compounds read low 0.995 | locus YHR129C, strain ARP1, active compounds read low 1 | locus YHR142W, strain chs7, active compounds read low 1.02 | locus YHR200W, strain rpn10, active compounds read low 0.993 | locus YIL066C, strain RNR3, active compounds read low 1.02 | locus YIL073C, strain SPO22, active compounds read low 1.03 | locus YIL125W, strain kgd1, active compounds read low 1 | locus YIR030C, strain dcg1, active compounds read low 0.99 | locus YJL092W, strain hpr5, active compounds read low 1.01 | locus YJL095W, strain BCK1 (second series), active compounds read low 1 | locus YJL095W, strain BCK1, active compounds read low 1.02 and 0.975 | locus YJL115W, strain asf1, active compounds read low 1.01 | locus YJL129C, strain trk1, active compounds read low 1.02 | locus YJL134W, strain LCB3, active compounds read low 1 | locus YJL154C, strain vps35, active compounds read low 0.989 | locus YJL164C, strain tpk1, active compounds read low 1 | locus YJL166W, strain qcr8, active compounds read low 0.985 | locus YJL168C, strain set2, active compounds read low 0.995 | locus YJL187C, strain SWE1 (second series), active compounds read low 1.03 | locus YJL187C, strain SWE1, active compounds read low 1.01 | locus YJR043C, strain POL32, active compounds read low 0.996 | locus YJR066W, strain TOR1, active compounds read low 0.973
